Screen size: about 2,200 compounds; about 1,700 (77%) were called active.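 How the source made its calls: active means mean inhibition across replicate wells exceeding the computed hit threshold (cut at about 13% in these data); inactive means the rest.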 So high a share suggests a set chosen from earlier hits. Only a sample is shown.

In this experiment the target is Hepatocyte nuclear factor 4-alpha (Homo sapiens) (UniProt P41235). Nature of the experiment: HNF4 dimerization inhibitors, counter-screen for ABHD5-PLIN5 interaction inhibitor project, biochemical, split-luciferase complementation, luminescence (AID 651674).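 Further: light from luciferase halves that rejoin when HNF4 fusion proteins dimerize; 0% = DMSO only wells and the 100% control is not given.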 Particulars: at 4 µM, active compounds read high. In general terms: Counterscreens check selectivity or assay interference.
Sequence of Hepatocyte nuclear factor 4-alpha (Homo sapiens) (P41235 whole entry, looked up, the tested form may be a part): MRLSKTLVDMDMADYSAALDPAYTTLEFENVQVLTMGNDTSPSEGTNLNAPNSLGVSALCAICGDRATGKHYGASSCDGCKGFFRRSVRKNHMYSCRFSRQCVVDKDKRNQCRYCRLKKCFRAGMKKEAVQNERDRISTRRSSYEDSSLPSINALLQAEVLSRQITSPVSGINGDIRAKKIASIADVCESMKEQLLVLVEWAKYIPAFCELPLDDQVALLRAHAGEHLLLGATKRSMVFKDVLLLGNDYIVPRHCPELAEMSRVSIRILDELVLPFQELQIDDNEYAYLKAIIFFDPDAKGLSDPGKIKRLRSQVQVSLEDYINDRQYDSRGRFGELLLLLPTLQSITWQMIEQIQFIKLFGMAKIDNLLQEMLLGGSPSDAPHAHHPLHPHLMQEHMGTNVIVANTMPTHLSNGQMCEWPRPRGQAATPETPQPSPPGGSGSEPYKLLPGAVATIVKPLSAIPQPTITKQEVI
By inhibition is commonly meant the change of the read-out against control, counted positive when it falls. `CCN(CCCNC(=O)c1ccc2c(c1)NC(=O)CN2C)c1cccc(C)c1`: the inhibition is 76.9% (active).
On to `O=C(CCl)Nc1ccc(Sc2ccc(NC(=O)CCl)cc2)cc1`, for which the inhibition is 28% (active).
In the case of `COC(=O)c1nc(NC(=O)c2ccc(C(C)(C)C)cc2)n[nH]1` it was 4.25% (inactive); in that of `Cc1cc(C)nc(S/C=C/C(=O)c2ccccc2)n1`, 106% (active); in that of `O=C(/C=C(O)/C=C/c1ccc(O)cc1)/C=C/c1ccc(O)cc1`, 74.4% (active).
As to `Cc1cc2c(c(=O)n1Cc1ccco1)C(c1ccccc1)C(C#N)=C(N)O2` (configuration not stated), the inhibition was 24.5% (active).
In the case of `CC1=CC(C)(C)Nc2ccc(OC(=O)C(Cc3ccccc3)N3C(=O)C4CCCCC4C3=O)cc21` (configuration not stated) it was 15.7% (active); in that of `O=C(/C=C/c1ccc(Cl)cc1Cl)c1cccnc1`, 105% (active).
In the case of `CC(C)(C)C1C/C(=C/c2ccco2)C(=O)/C(=C/c2ccco2)C1` (configuration not stated) it was 78.9% (active); in that of `O=C(NCCOCc1ccc(Cl)cc1)c1ncn[nH]1`, 2.01% (inactive); in that of `Cc1nc(-c2ccccc2)sc1C(=O)/C=C/c1ccccc1`, 59.8% (active).
For `CC1(Oc2ccccc2-c2ccno2)CCN(Cc2ccc(-c3ccccc3)o2)C1` (configuration not stated), the inhibition was 48.5% (active).
In the case of `CSc1nnc(NC(=O)c2nc(S(=O)(=O)Cc3ccc(C)cc3)ncc2Cl)s1` it was 50.1% (active).
`CCN1CCC(O)(/C=C/c2ccc(C)cc2)C(C(=O)/C=C/c2ccc(C)cc2)C1` (configuration not stated): the inhibition is 85.5% (active).
In the case of `C=C(C)C(=O)O[C@H]1C/C(C)=C\C(=O)/C=C(\C)[C@H](O)[C@@H]2OC(=O)C(=C)[C@@H]21` it was 54.8% (active); in that of `COc1ccc(-c2cc(C(F)(F)F)nc(S(C)(=O)=O)n2)cc1OC`, 80.6% (active); in that of `CCn1c(SC)nc(O)c(C(c2ccc(OC)c(O)c2)c2c(O)nc(SC)n(CC)c2=O)c1=O`, 52.2% (active).
In the case of `COC(C/C=C/C(=O)[C@@H](C)OCc1ccccc1)OC` it was 44.4% (active).
In the case of `O=c1[nH][nH]c2c1[C@H](c1ccc(Cl)cc1)O[C@H](CCc1ccccc1)C2` it was 12% (inactive); in that of `O=C(Nc1ccccc1Cl)/C(Cl)=C(\Cl)S(=O)c1ccccc1` (configuration not stated), 108% (active); in that of `CCc1ccc(NC(=O)CSc2nnc(-c3cnccn3)n2Cc2ccco2)cc1`, 25.6% (active).
With `CC1(C)CCSC(/C=C/c2ccccc2)=N1`, the inhibition was 91.4% (active).
In the case of `Cc1cccc(CS(=O)(=O)c2ncc(Cl)c(C(=O)Nc3ccc(F)cc3)n2)c1` it was 86.8% (active).
In the case of `OC(CNCC1CCCO1)Cn1c2ccc(Br)cc2c2cc(Br)ccc21` (configuration not stated) it was -1.25% (inactive); in that of `O=C(Nc1nc(-c2ccco2)c(-c2ccco2)s1)c1ccco1`, 77.9% (active).
In the case of `NC(=O)c1nsc(C(=O)N(CC(=O)NCc2ccc(F)cc2)Cc2ccco2)c1N` it was 2.04% (inactive).
With `Cc1cccc(C=CC(=O)c2ccc(Cl)cc2)c1`, the inhibition was 67.2% (active).
With `CN(C)CCCNC(=O)/C=C/c1ccc(OCc2c(F)cccc2Cl)cc1`, the inhibition is 6.86% (inactive).
Consider `CCN(CC)CCN(C(=O)c1ccc2c(c1)CCCC2)c1nc2c(OC)cccc2s1`, for which the inhibition was 11.7% (inactive).
In the case of `Cc1csc(NC(=O)NC2(C(F)(F)F)Oc3ccccc3O2)n1` it was 99.4% (active); in that of `Cc1nnnn1/C(=C\c1ccccc1)C(=O)OCC(=O)N1CC2(C)CC1CC(C)(C)C2` (configuration not stated), 46.1% (active).
For the compound `Cc1ccc2nc(-c3ccco3)c(Cc3cccc(Cl)c3)n2c1`, the inhibition was 49.6% (active).
In the case of `O=C1C=CC(=O)N1c1ccc(N2CCCCC2)cc1` it was 101% (active); in that of `COc1ccc(N/C=C(\C2OC(=O)c3ccccc32)[N+](=O)[O-])cc1` (configuration not stated), 22.1% (active); in that of `CCOC(=O)C(=Cc1ccccc1OC)C(=O)OCC`, 51.8% (active).
Take `COC(=O)c1cnn2c(C(F)(F)F)cc(-c3ccco3)nc12`: the inhibition was 9.71% (inactive).
In the case of `COc1ccc(/C=C/C(=O)c2ccc(NS(=O)(=O)c3ccc(C)cc3)cc2)cc1O` it was 54.5% (active); in that of `C[C@@H](CN1CCC[C@H]1CN1C(N)=NC[C@@H]1Cc1ccccc1)N1C[C@@H](Cc2ccccc2)N(CCCC2CCCC2)C1=N`, 6.92% (inactive); in that of `O=C1/C(=C\c2ccc(O)cc2)CCC1CNc1ccc(Cl)cc1` (configuration not stated), 50% (active).
As to `Cc1ccn(C(CC(=O)c2ccc(Br)cc2)C(=O)O)n1` (configuration not stated), the inhibition is 38.9% (active).
In the case of `COc1ccc2sc(-c3ccccc3OC)c(-c3ccc(OCCN4CCCC4)cc3)c2c1` it was 7.03% (inactive).
In the case of `Cc1nc2sc(C(c3ccco3)N3CCOCC3)c(O)n2n1` (configuration not stated) it was -1.74% (inactive).
In the case of `CCCOc1ccc(C(=O)C(CCC(CNCC)C(=O)c2ccc(OCCC)cc2)CNCC)cc1` (configuration not stated) it was 24.2% (active).
Turning to `Cc1[nH]c(=O)c(C(=O)/C=C/c2ccccc2)c2c1CCCC2`, the inhibition was 37.9% (active).
In the case of `CCS(=O)(=O)Nc1ccc(C2=NN(S(=O)(=O)c3ccc(F)cc3)C(c3ccco3)C2)cc1` (configuration not stated) it was 9.93% (inactive).
In the case of `C=C1C(=O)[C@]23C[C@H]1CCC2[C@@]1(C)C(C[C@@H]3O)[C@](C)(C(=O)O)CC[C@@H]1O` (some centres not stated) it was 85.8% (active); in that of `CN1CCC[C@@H]1CCO[C@](C)(c1ccccc1)c1ccc(Cl)cc1`, 9.44% (inactive).

Source of the values: PubChem BioAssay AID651674 (The Scripps Research Institute Molecular Screening Center, 2012).
